High-throughput results: PubChem BioAssay, Sanford-Burnham Center for Chemical Genomics
TAG inh – inhibitors of triacylglycerol accumulation, primary screen, cell-based, uHTS, fluorescence, H9c2 | H9c2 cells, Nile Red lipid (TAG) fluorescence; cells loaded with 200 µM oleic acid | inhibition, % at 12.5 µM | 230,000 tested, 0.66% active;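 active = pattern-corrected inhibition of lipid staining of at least 50% with the nuclear-stain viability signal not falling by more than 50%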
A3A deaminase – APOBEC3A ssDNA deaminase inhibitors, primary screen, selectivity assay for APOBEC3G inhibitor project, biochemical, FAM/TAMRA oligo cleavage fluorescence | 330,000 tested, 0.41% active | AID 493011, 2011 | recombinant A3A, FAM/TAMRA ssDNA deamination fluorescence | inhibition, % at 20 µM;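 active = at least 40% inhibition at 20 µM here, with at most 30% in a related deaminase screen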
Target sequence (P31941 whole entry, looked up): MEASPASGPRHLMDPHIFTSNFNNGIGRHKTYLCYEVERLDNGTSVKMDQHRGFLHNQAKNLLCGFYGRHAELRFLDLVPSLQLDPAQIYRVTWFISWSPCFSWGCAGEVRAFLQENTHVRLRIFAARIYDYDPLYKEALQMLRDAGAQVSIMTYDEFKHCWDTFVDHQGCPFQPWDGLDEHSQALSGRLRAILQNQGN
H9c2 protect – cardioprotection against H2O2-induced cell death, primary screen, uHTS, H9c2 cells, ATPLite luminescence. H9c2 cardiomyocytes, H2O2 injury protection, 2 h. protection from H2O2 cell death, % at 20 µM. 360,000 tested, 0.63% active. AID 588492, 2011;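 active = compounds giving at least 50% protection of heart cells from peroxide-induced death in the single-dose screen, raw or plate-pattern-corrected value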
A3G deaminase – APOBEC3G DNA deaminase inhibitors, primary screen, biochemical, fluorescence, single-stranded DNA substrate, uHTS; recombinant A3G, ssDNA deamination FAM/TAMRA fluorescence; inhibition, % at 20 µM; DNA dC->dU-editing enzyme APOBEC-3G (Homo sapiens), Q9HC16; 330,000 tested, 0.28% active;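 active = inhibition of at least 40% at 20 µM, with no more than 30% in the related APOBEC3A deaminase screen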
Target sequence (Q9HC16 whole entry, looked up): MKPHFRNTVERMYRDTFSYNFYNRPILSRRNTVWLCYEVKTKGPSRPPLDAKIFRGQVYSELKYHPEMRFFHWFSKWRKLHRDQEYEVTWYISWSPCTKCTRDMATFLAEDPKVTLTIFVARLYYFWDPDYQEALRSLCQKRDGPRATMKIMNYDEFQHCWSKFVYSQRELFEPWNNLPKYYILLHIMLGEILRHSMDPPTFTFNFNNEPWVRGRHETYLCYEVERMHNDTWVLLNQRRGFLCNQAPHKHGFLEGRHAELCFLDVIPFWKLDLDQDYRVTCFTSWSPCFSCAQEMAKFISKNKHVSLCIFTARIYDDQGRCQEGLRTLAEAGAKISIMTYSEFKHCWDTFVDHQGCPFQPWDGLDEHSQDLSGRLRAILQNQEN
PfGluPho inh – PfG6PD enzyme inhibitors, primary screen, biochemical, fluorescence intensity, uHTS; glucose-6-phosphate dehydrogenase-6-phosphogluconolactonase (Plasmodium falciparum 3D7); PfGluPho enzyme, NADPH resazurin-diaphorase fluorescence; inhibition, % at 20 µM; 350,000 tested, 0.78% active; AID 504690, 2011;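 active = inhibition reaching at least a set limit at 20 µM in the primary screen, cut at about 59% in these data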
NadD block – inhibitors of S. aureus NadD, primary screen, biochemical, colorimetric, uHTS; purified NadD enzyme, colorimetric absorbance read-out; AID 602399, 2012; inhibition, % at 20 µM; 360,000 tested, 0.78% active; Nicotinate-nucleotide adenylyltransferase NadD (Staphylococcus aureus N315); in the data active = inhibition above about 26%
A3A conf – APOBEC3A deaminase inhibitors, retest, confirmation, selectivity assay for APOBEC3G inhibitor project, biochemical, single concentration, fluorescence readout; shares compounds with A3A deaminase; inhibition, % at 20 µM; 1,400 tested, 63% active; recombinant A3A, ssDNA deaminase UDG fluorescence assay;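 active = inhibition reaching a set limit, 80% of the first screen's cutoff, at 20 µM in any replicate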
UDG ctr A3A – E. coli UDG inhibitors, confirmation, counter-screen for APOBEC3A inhibitor project, biochemical, single concentration, fluorescence, FAM/TAMRA oligo; UDG counterscreen, FAM/TAMRA uracil oligo fluorescence; shares compounds with A3A deaminase; inhibition, % at 20 µM; 1,000 tested, under 10 active; call rule not given here
Hits are given with their value; . = inactive; / = no result shown. Hits are enriched below; roughly 2.9% of the tested compounds scored in any of these assays.

SMILES	TAG inh	A3A deaminase	H9c2 protect	A3G deaminase	PfGluPho inh	NadD block	A3A conf	UDG ctr A3A
O=C1Nc2ccccc2/C1=N/c1sc2c(c1C(=O)NCCc1ccccc1)CCCC2	.	43.8	.	.	.	.	.	.
CC(C)(C)N(Cc1ccccc1)C(=O)CN1C(=O)c2ccccc2S1(=O)=O	.	45.1	.	.	.	.	37.6	.
CCc1ccc(OCC(=O)N/N=C\c2ccco2)c([N+](=O)[O-])c1	/	43.1	.	.	.	.	42.6	.
COc1cccc(CNc2ccc(N3CCCCC3)cc2)c1OC	/	.	.	.	.	.	/	/
O=C(/C=C/c1ccccc1)NC(NC(=S)Nc1cccc(Cl)c1)C(Cl)(Cl)Cl (stereo not drawn)	.	.	.	.	.	.	/	/
CCCCN(C(=O)CC1CCCC1)c1c(N)n(CCCC)c(=O)[nH]c1=O	.	.	.	.	.	.	/	/
Cc1nc2ccc(C(=O)O)cc2c2c1CC(C)S2 (stereo not drawn)	.	43	.	.	.	.	46	.
Nc1ccc2oc(CCc3ccccc3)nc2c1	.	59.7	.	.	.	.	.	.
CCOC(=O)C1CCN(C(=O)C(C)Sc2nnc3ccccn23)CC1 (stereo not drawn)	.	59.5	.	.	.	.	.	.
c1ccc(C2Nc3cccc4cccc(c34)N2)cc1	.	.	.	.	.	.	/	/
COc1ccc(NC(=O)C(=O)N2N=C3CCCCC3C2(O)C(F)(F)F)cc1 (stereo not drawn)	.	55.4	.	.	.	.	54.4	.
CCC(C)NC(=O)C1c2ccccc2C(=O)N1Cc1ccc(F)cc1 (stereo not drawn)	/	.	.	.	.	.	/	/
C=CCC(C=C)[N+]1(CC(=O)OC)CCCCC1 (stereo not drawn)	/	.	.	.	.	.	/	/
COC(=O)c1[nH]c2ccc(Br)cc2c1NC(=O)CN1CCN(C2CCCCC2)CC1	.	46.5	.	.	.	.	.	/
O=C(O)C1C2C=CC(C2)C1C(=O)N1CCN(C/C=C/c2ccccc2)CC1 (stereo not drawn)	.	47	.	.	.	.	.	/
Cc1ccc(N(C)C(=O)n2cnc3ccccc32)cc1	.	52.5	.	.	.	.	.	.
Cc1csc(NC(=O)c2cccc(S(=O)(=O)N3CCN(C)CC3)c2)n1	/	.	.	.	.	.	/	/
N#C/C(=C/c1ccccc1OCc1ccc(F)cc1)c1ccc(C(=O)O)cc1	.	67.4	.	.	.	.	.	/
CCN1CCN(c2cc(C)c3cc(NC(=O)c4ccc5c(c4)OCO5)ccc3n2)CC1	.	.	.	.	.	.	/	/
CCN(CC)CCCN=C1N[C@@H](c2cccc(F)c2)C(C(=O)OC)=C(C)N1Cc1ccccc1	.	46.4	.	.	.	.	81.8	.
C#CCn1cc(/C=N/NC(=O)COc2cccc3cccnc23)c2ccccc21	/	64.5	.	.	.	.	47.2	.
O=C(NCCN1CCOCC1)c1ccc(Cl)cc1[N+](=O)[O-]	/	45.9	.	.	.	.	10.1	.
COc1ccc(NC(=O)c2cc(S(=O)(=O)N3CCOCC3)ccc2C)cc1S(=O)(=O)N1CCOCC1	.	.	.	.	.	.	/	/
CCOC(=O)c1sc(N=NC2=C(O)CCCC2=O)c(C(=O)OCC)c1C	.	40.3	.	.	.	37.5	18.2	.
COc1cccc(CN(CC(=O)NCc2ccc(F)cc2)C(=O)c2ccco2)c1	/	45.5	.	.	.	.	.	.
SMILES	TAG inh	A3A deaminase	H9c2 protect	A3G deaminase	PfGluPho inh	NadD block	A3A conf	UDG ctr A3A
O=C(O)c1ccc2c3c(cccc13)C(=O)N(c1ccccc1)C2=O	.	63.2	.	.	.	.	55.3	.
O=C(COC(=O)c1ccc(S(=O)(=O)N2CCCCC2)cc1)Nc1ccccc1	.	.	.	.	.	.	/	/
CCN1CCN(c2ccc(NC(=O)c3cc4ccccc4cc3OC)cc2C)CC1	.	41.5	.	.	.	.	72.7	.
CCC(C)c1ccc(N(CC(=O)NC(C)(C)C)C(=O)CNC(=O)c2cccs2)cc1 (stereo not drawn)	/	.	.	.	.	.	/	/
COC(=O)CSc1nc(N2CCOCC2)c2c(c1C#N)CC(C)(C)OC2	/	.	.	.	.	.	/	/
O=C(NCc1cccc(C(F)(F)F)c1)c1csc([C@@H]2C[C@H](O)[C@@H](CO)O2)n1	.	/	.	/	/	.	/	/
CCOc1cc(/C=N/NC(=S)Nc2ccccc2C(F)(F)F)ccc1OCC(=O)N1CCOCC1	.	.	.	.	.	.	/	/
COCCCNC(=O)CCC(=O)NNc1nc2ccccc2c2nc(-c3ccccc3)nn12	/	.	.	.	.	.	/	/
Cc1ccc(NS(=O)(=O)c2ccc(-c3coc(C)n3)cc2)c(Br)c1	/	.	.	.	.	.	/	/
CCN1C(=NCCCCO)N[C@@H](c2cccc(F)c2)C(C(=O)OC)=C1C	.	50.6	.	.	.	.	58.5	.
CC(C)c1ccccc1OCCCCCN1CCOCC1	.	.	.	.	.	.	/	/
CCN(CC)C(=O)c1ccc(/C=C/c2c[nH]c3ccccc23)[n+](C)c1	.	42	.	.	.	.	68	.
COCCN(C(=O)COC(=O)CNC(=O)c1cccs1)c1c(N)n(Cc2ccccc2)c(=O)[nH]c1=O	.	53	.	.	.	.	50	.
Cc1cc(C)[n+](C)n1CC(O)Cn1c2ccccc2c2ccccc21 (stereo not drawn)	.	45.0	.	.	.	.	75.8	.
c1ccc2c(c1)Sc1cnccc1N2CC1CO1 (stereo not drawn)	.	/	.	/	.	.	/	/
C[n+]1cn(CC(O)COCc2ccccc2)c2ccccc21 (stereo not drawn)	/	56.4	.	.	.	.	77.1	.
O=C(Nc1nc(-c2ccccc2)cs1)c1cccnc1	/	.	.	.	.	.	/	/
CNC(=O)CSc1nc2nc(C)cc(C)n2n1	.	.	.	.	.	.	/	/
